# Sampled rows, rich in hits. Any-hit rate of the full collection: about 2.7%.
# LDHA inh – LDHA (human) enzyme inhibition. P00338. purified LDHA, NADH/diaphorase-resazurin fluorescence; hits give low values. activity change, % (values are at about 110 or 230 µM). 0.15% of 480,000 active; in the data active = activity change below about -30%; inconclusive = mostly about -25% to -30%;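 also: plate controls were DMSO wells for no effect and wells without enzyme for full effect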
#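 LDH5 2 nM; NADH 0.06 mM, pyruvate 0.2 mM; 200 mM Tris pH 7.4, EDTA, Tween-20; 5 min RT. Detection: diaphorase 0.133 mg/mL + resazurin 37 µM, fluorescence ex540/em590 at 0 and 20 min; normalized to enzyme-free and DMSO wells.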
# ALOX12 inh – ALOX12 (human) lipoxygenase inhibition; purified 12hLO, xylenol orange hydroperoxide absorbance; Potency, µM (top dose mostly 108 µM), for the others: at the top dose activity change, negative = inhibition, actives largely listed as inhibitors; AID 1671190; P18054; 1.1% of 580,000 active; also: potency is read from the fitted curve at half-maximal effect; % is scaled to controls: 0 for no effect and ±100 for the full control effect
#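 Purified human 12hLO (150 nM final) in 25 mM Hepes, 0.01% Triton X-100, pH 7.0 was preincubated 15 min at room temperature with compound. Then 40 uM arachidonic acid was added, 30 min. Hydroperoxide was read by Fe-XO absorbance ratio 573/405 nm.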
# Nrf2 ARE act – activates Nrf2 signaling; AID 624171; Potency, µM (highest dose often 46.1 µM), for the others: at the top dose activation, usual class: activators; 0.31% of 410,000 active; AREc32 ARE-luciferase reporter (MCF7-derived line), luminescence, 24 h; also: potency is read from the fitted curve at half-maximal effect; % of control where 0% means no effect; nearly all actives have a fitted effect of over 65% in size
#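 Luciferase luminescence (Steady-Glo, 30 min at room temperature) served as the read-out of ARE activation in AREc32 cells treated with compounds for 24 hr at 37 deg C.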
# Nrf2 block – blocks Nrf2 signaling. A549 ARE-Fluc reporter, luciferase luminescence, 18-24 h. Potency, µM (top dose mostly 46 µM), inactives show at the top dose activity change, negative = inhibition, usual class: inhibitors. 2.1% of 360,000 active. AID 504444; also: potency is read from the fitted curve at half-maximal effect; % is scaled to controls: 0 for no effect and ±100 for the full control effect; nearly all actives have a fitted effect of over 60% in size
#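 In this cell-based qHTS, ARE-driven firefly luciferase in A549 cells reports Nrf2 activity; the luminescent signal after BugLite lysis is the measured value, with a prior CellTiter-Fluor read for cell health.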
# IDH1 R132H inh – human IDH1 R132H inhibition. IDH1-R132H enzyme, NADPH consumption, diaphorase/resazurin fluorescence. 0.093% of 390,000 active. O75874. Potency, µM (highest dose often 76.6 µM), for inactives: at the highest dose activity change, negative = inhibition, usual class: inhibitors; also: potency is read from the fitted curve at half-maximal effect; % is scaled to controls: 0 for no effect and ±100 for the full control effect; nearly all actives have a fitted effect of over 65% in size
# Target sequence (O75874 whole entry R132H, stated change not applied): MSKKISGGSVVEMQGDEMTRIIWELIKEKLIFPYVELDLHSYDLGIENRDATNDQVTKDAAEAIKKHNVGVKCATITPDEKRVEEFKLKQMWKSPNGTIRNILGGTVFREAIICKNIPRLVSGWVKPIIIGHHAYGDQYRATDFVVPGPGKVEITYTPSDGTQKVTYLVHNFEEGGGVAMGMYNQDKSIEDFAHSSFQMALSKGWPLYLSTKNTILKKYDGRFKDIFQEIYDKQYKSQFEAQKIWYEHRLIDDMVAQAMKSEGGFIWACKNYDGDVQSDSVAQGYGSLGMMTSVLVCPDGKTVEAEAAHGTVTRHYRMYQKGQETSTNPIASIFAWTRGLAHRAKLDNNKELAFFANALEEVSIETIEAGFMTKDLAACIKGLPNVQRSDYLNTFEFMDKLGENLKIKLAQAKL
#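 IDH1-R132H (0.5 ug/mL) preincubated 30 min with compound, then NADPH (0.016 mM) and alpha-KG (2 mM) added; 80 min at RT, pH 7.5. Remaining NADPH coupled via diaphorase/resazurin to fluorescence (540/590 nm); concentration-response curves normalized to no-enzyme control.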
# A549 tox – A549 cytotoxicity, counter-screen for Nrf2 inhibitors. A549 ARE-Fluc cells, CellTiter-Fluor viability, 18-24 h. Potency, µM (top dose mostly 46 µM), without a hit: at the top dose activity change, negative = cytotoxicity, most hits filed as inhibitors. 0.16% of 390,000 active; also: potency is read from the fitted curve at half-maximal effect; % is scaled to controls: 0 for no effect and ±100 for the full control effect
#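 A549 ARE_Fluc cells in 5% FBS OPTI-MEM were exposed to compounds in concentration-response for 18-24 h at 37 deg C. Viability was read by CellTiter-Fluor fluorescence (Ex 405/Em 525) after 30 min, before the luciferase read.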
# * = called active by the depositor; ? = inconclusive; · = no result given; ! = not confirmed by another sample; [ ] = another dose, or the depositor's remark. Unless noted, calls follow the shape of the dose curve; as a rule, active = well fitted curve in the direction sought with a large enough effect; inconclusive = small, poorly fitted or top-dose-only effect, or another doubt; inactive = no such curve, though single readings can be large; an effect the other way counts as inactive or inconclusive.
SMILES,LDHA inh,ALOX12 inh,Nrf2 ARE act,Nrf2 block,IDH1 R132H inh,A549 tox
O=C(Cc1cccc(F)c1)Nc1c(NC2CCCCC2)c2ccccc2oc1=O,5.9,-2.5%,·,·,·,·
CCNC(=O)NC(=O)C(C)Sc1cc(C)c2cccc(C)c2n1 (stereo not given),-0.7,?,·,·,·,·
CCOC(=O)c1ccc(N2C(=O)c3n[nH]c(-c4ccco4)c3C2c2cccc([N+](=O)[O-])c2)cc1 (stereo not given),-2.5,31.6µM*,-0.2%,?,-6.3%,?
CCc1ccc(S(=O)(=O)Nc2cccc(C3OCCCO3)c2)cc1,-10.8,-20.4%,-0.2%,10.3µM*,2.3%,-1.8%
Cc1ccc(C23CC4CC(CC(C4)C2)C3)cc1N,61.7,-10.3%,·,·,·,·
Cn1c(=O)c2[nH]c(SCCN3CCOCC3)nc2n(C)c1=S,-3.8,31.6µM*,-0.4%,-11.3%,10.5%,-3.1%
CCc1cc(-c2n[nH]c(=S)n2-c2cccc(C)c2)cs1,-5.3,31.6µM*,-0.6%,10.1%,4.5%,1.6%
Cc1ccc(Nc2nc(N)c(C(=O)C(C)C)s2)c(C)c1,9.4,-18.3%,·,·,·,·
CC(C)(C)C(=O)NC(=S)NNC(=O)c1sc2ccccc2c1Cl,-7.5,·,-0.7%,5.8µM*,-8.4%,?
COCCCNC(=S)NNC(=O)C1CC1c1ccc(C(C)(C)C)cc1 (stereo not given),-3.7,-28.6%,-0.9%,20.6µM*,8.8%,-2.1%
CCOc1ccc(C(=O)N2CCC(Cc3nc(-c4ccc(OC)cc4)no3)CC2)cc1OCC,·,43.4%,·,·,·,·
COc1ccc2[nH]c3c(c2c1)CCN1C(=O)C(CC(=O)NCC24CC5CC(CC(C5)C2)C4)C[C@H](C(=O)N2CCCCC2)[C@@]31C (stereo not given in full),0.3,-8.9%,-0.1%,?,-24.1%,?
N#Cc1c(-c2cccs2)nc(SCC(=O)c2cccs2)[nH]c1=O,4.9,10µM*,12.4%,·,5.3%,0.3%
Cc1cc(C)c2c(=O)cc(C(=O)NCC(c3cccs3)N3CCCC3)oc2c1 (stereo not given),3.2,?,·,·,·,·
COc1ccc(NC(C)=[N+](C)CCNS(=O)(=O)c2ccc(Cl)cc2)cc1Cl,-13.8,?,0.3%,-1.9%,0.0%,-1.6%
CCOC(=O)CN1C(=O)C2Cc3ccccc3CN2C1=S (stereo not given),-30.7*,?,0.7%,?,?,0.2%
O=C(NCc1cccs1)C(=O)NCC(c1ccco1)N1CCN(c2ccc(F)cc2)CC1 (stereo not given),0.3,-16.7%,0.6%,14.6µM*,9.3%,-18.5%
CCOc1ccc(CCN2C(=S)N([C@@H](Cc3ccccc3)CN3CCC[C@@H]3CN3C(=S)NC[C@@H]3Cc3ccc(O)cc3)C[C@@H]2CC(C)C)cc1,-12.9,?,3.7%,·,·,·
O=S1(=O)CC/C(=N\Nc2ccccc2)c2ccsc21,2.0,35.5µM*,8.6%,10.3%,0.0%,-1.9%
CN(CC(=O)OCc1coc(-c2cccs2)n1)S(=O)(=O)c1ccc(Cl)cc1,4.9,-7.0%,·,·,·,·
O=C(C1CCC(Cn2c(=O)c3sccc3n(Cc3ccc(Cl)cc3)c2=O)CC1)N1CCCC1 (stereo not given),-0.5,-28.1%,·,·,·,·
COCCn1c(NCCO)nc2c1c(=O)[nH]c(=O)n2C,5.9,?,·,·,·,·
CCc1nnc(NS(=O)(=O)c2ccc(NC(=S)NC(=O)c3ccc(Br)cc3)cc2)s1,-8.1,5.62µM*,-0.1%,-16.4%,?,4.7%
COc1cccc(CNC(=O)c2ccc(Oc3ccccc3)cc2)c1,4.9,-8.8%,·,·,·,·
COC(=O)c1c(C)[nH]c(-c2ccccc2OC)c1C1C(=O)Nc2c(Cl)cccc21 (stereo not given),22.6,?,·,·,·,·
SMILES,LDHA inh,ALOX12 inh,Nrf2 ARE act,Nrf2 block,IDH1 R132H inh,A549 tox
CSc1nccc(N2CCN(c3ccc(F)cc3)CC2)n1,1.7,-4.8%,4.0%,?,0.0%,-12.1%
COc1cc(/C=C2/C(=O)NN(c3cccc(C)c3)C2=O)cc([N+](=O)[O-])c1O,5.9,?,0.1%,19.7%,22.0%,-3.9%
COc1cc(OC)c(-c2c3cc(O)c(=O)cc-3oc3cc(O)c(O)cc23)cc1OC,30.2,?,-2.0%,?,11.7µM*,16.4µM*
Nc1ccccc1C=C1Cc2ccccc2C1=O,-1.4,-9.0%,2.82µM*,?,-0.3%,1.6%
Cc1cccc(-c2nc(-c3ccc(Br)cc3)no2)c1,1.3,-28.2%,·,·,·,·
CC(=O)c1ccc(OCCCC(=O)N2CCN(S(=O)(=O)c3cc(C)ccc3C)CC2)cc1,-1.7,2.4%,4.9%,?,-0.8%,1.5%
O=C(COc1ccc(F)cc1)N1CCC(n2cc(-c3nc(-c4ccccc4)no3)nn2)C1 (stereo not given),·,7.5%,·,·,·,·
COCCCNc1nc2ccccc2nc1NS(=O)(=O)c1cc(Cl)ccc1Cl,-13.5,39.8µM*,2.2%,20.6µM*,-6.4%,-19.1%
Cc1ccc(C(=O)C[n+]2cc(-c3ccc(C)cc3)n3c2CCCCC3)cc1,-1.4,-9.6%,2.1%,?,3.8%,-2.5%
COc1cc2c(cc1OC)C(C[C@H]1CN(C(=O)c3ccco3)CC[C@H]1CC(=O)O)=NCC2,·,56.2µM*,·,·,·,·
CCNC(=O)c1oc2ccccc2c1CSc1nnc(C)s1,-4.7,-2.1%,·,·,·,·
COC(=O)c1sccc1NC(=O)COc1ccccc1Cl,-5.8,-15.2%,12.6µM*,?,-2.6%,2.7%
CCN1C(=O)[C@H]2[C@@H](c3ccc(SC4CCCCC4)c(OC)c3)N3CCCC[C@@]3(C(=O)OC)[C@H]2C1=O,-0.1,-19.2%,-1.5%,?,-12.4%,-0.5%
O=S(=O)(c1ccc(Br)s1)N1CCN(c2ccnc3cc(Cl)ccc23)CC1,-4.5,-29.2%,0.8%,20.6µM*,1.8%,-5.6%
C=CCN1C(=O)S/C(=C/c2ccc(Sc3nc4ccccc4[nH]3)o2)C1=O,1.2,-15.6%,0.1%,?,11.3%,-2.8%
Cc1ccc2c(c1)N(CC(=O)NCCC1=CCCCC1)C(=O)c1cccnc1O2,-1.7,20µM*,-0.4%,-18.5%,-4.4%,-2.5%
Cc1cc(-c2ccc(Cl)cc2)n2nc(C)cc2n1,-3.4,9.5%,0.6%,4.9%,0.2%,1.9%
CC(=O)c1c(C)[nH]c(C(=O)OCC(=O)Nc2ccc([N+](=O)[O-])cc2Cl)c1C,-6.9,-25.2%,2.2%,-0.9%,2.4%,-4.3%
CCN(CC)CCCNC(=S)N1CCN(c2nc(-c3ccccc3)cs2)CC1,-0.8,-4.7%,10.8%,-13.6%,1.9%,4.2%
Cc1ccc(S(=O)(=O)C=CS(=O)(=O)c2ccc(C)cc2)cc1,?,8.91µM*,?,·,1.5%,·
CC(=O)c1c(C)[nH]c(-c2csc(CC(=O)Nc3ccc(C)cc3C)n2)c1C,2.8,?,·,·,·,·
Cc1cc(NC(=O)CN2C(=O)NC(c3ccc(Cl)cc3)C3=C2COC3=O)ccc1Br (stereo not given),·,8.91µM*,·,·,·,·
Cc1ccc(Nc2nc(Nc3ccc(C)cc3)nc(SC3=NCCS3)n2)cc1,-5.8,-3.0%,0.4%,?,-2.1%,-22.1%
C[C@@H](NC(=O)c1[nH]cnc1C(=O)Nc1ccccc1)c1ccccc1,-0.6,-5.7%,-2.1%,23.1µM*,0.5%,-8.4%
CN(C(=O)c1coc(=O)c2ccccc12)c1ccc(F)cc1,-5.6,0.0%,-0.1%,23.1µM*,2.2%,-16.4%
Cc1c(C(=O)Nc2ccc(OC(F)(F)F)cc2)sc2nc3n(c(=O)c12)CCC3,-4.9,1.4%,2.9%,10.3µM*,-2.8%,-16.7%
